# In PubChem BioAssay AID865 (The Scripps Research Institute Molecular Screening Center, 2007):
# This is one part of the list. The source made the active and inactive calls.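 The calls were made as follows: active = activation above the screen-wide mean activation plus 3 SD (cut at about 8% in these data); inactive = the rest.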
# Assay: activators of NFAT-driven beta-lactamase reporter, confirmation, counter-screen for GALR2 agonist project, CHO NFAT-bla cells, FRET readout (AID 865);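 also: 0% = DMSO with PBS wells and 100% = thapsigargin positive control wells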
# Settings: at 5.6 µM, active compounds read high
row,SMILES,activation
1,Cn1c(=O)oc2cc(S(=O)(=O)N3CCC(C(=O)Nc4ccc(OC(F)(F)F)cc4)CC3)ccc21,1.18% (inactive)
2,O=C1COc2ccc(NC(=O)N3CCN(c4ccc(F)cc4)CC3)cc2N1,-0.56% (inactive)
3,O=C(NC(=S)Nc1ccc(NC(=O)c2cccs2)cc1)c1ccc([N+](=O)[O-])cc1,-1.18% (inactive)
4,CC(=O)Oc1ccc(C(C)=O)c2c1OCCO2,-1.79% (inactive)
5,C=CCN(CC=C)S(=O)(=O)c1ccc(C(=O)Nc2nc3c(s2)CCc2ccccc2-3)cc1,1.61% (inactive)
6,COc1ccc(C(=O)CN2C(=O)NC(C)(c3ccc(C)cc3)C2=O)cc1OC (centres undefined),-1.81% (inactive)
7,COc1ccc(Nc2oc(-c3ccccc3Cl)nc2C#N)cc1,-0.84% (inactive)
8,COCCN(CCOC)S(=O)(=O)c1ccc(C(=O)Nc2nc3c(s2)CCc2ccccc2-3)cc1,2.54% (inactive)
9,C=CCn1c(Oc2ccc(C(=O)OC)cc2)nc2c1c(=O)n(C)c(=O)n2C,-0.9% (inactive)
